Experimental data reported in the supplement of paper PMC12645437, “Orthogonal IMiD-Degron Pairs Induce Selective Protein Degradation in Cells” (ACS Chemical Biology, 2025).
The full ranking holds about 8,300 sequences; the median of “log2 fold change of degron read counts, EGFP-low vs EGFP+ sorted cells (limma voom), compound-induced degradation” is about -1.1, and the highest 2% start at about 3.2. What follows is part of a selection rich in the highest values, with near analogues and random picks from the rest.

T1: CRBN, Q96SW2
T1 chain: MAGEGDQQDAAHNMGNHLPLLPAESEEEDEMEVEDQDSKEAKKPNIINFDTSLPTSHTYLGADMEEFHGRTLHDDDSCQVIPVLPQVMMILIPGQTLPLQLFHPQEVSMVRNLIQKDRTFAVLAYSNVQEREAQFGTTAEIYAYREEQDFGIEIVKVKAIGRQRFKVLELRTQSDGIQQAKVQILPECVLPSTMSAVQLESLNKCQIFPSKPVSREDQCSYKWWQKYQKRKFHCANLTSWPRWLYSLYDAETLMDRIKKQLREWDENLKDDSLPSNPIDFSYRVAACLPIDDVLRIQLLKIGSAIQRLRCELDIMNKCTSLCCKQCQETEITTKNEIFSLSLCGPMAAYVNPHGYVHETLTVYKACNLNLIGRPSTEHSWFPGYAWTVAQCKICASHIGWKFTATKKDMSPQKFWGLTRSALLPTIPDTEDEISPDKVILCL


Molecular target: T1, CRBN, Q96SW2
Assay: log2 fold change of degron read counts, EGFP-low vs EGFP+ sorted cells (limma voom), compound-induced degradation; higher = more compound-induced degradation of the degron-EGFP fusion; degrons are variants of IKZF1/3 zinc finger 2; compound dose not given here
Settings: Jurkat, 18 h
[1] = compound: compound 19 (5-tert-butyl-thalidomide)
[2] = compound: compound 22 (5-morpholino-thalidomide)
[3] = compound: compound 33 (diphenyl IMiD analogue)
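Also: pooled lentiviral library of zinc finger degron-EGFP fusions in mCherry-positive Jurkat cells, FACS-sorted after compound exposure, with degron abundance counted by next-generation sequencing.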

Row | Sequence | log2 fold change of degron read counts [1] | log2 fold change of degron read counts [2] | log2 fold change of degron read counts [3] | log2 fold change of degron read counts (compound: thalidomide)
1 | LQCNQCGFHCTQKGNLLRHIKL [46L_47Q_49N_50Q_52G_53F_54H_55C_67L_, Q9UKT9] | -2.12 | -2.37 | -2.09 | -1.42
2 | FFCNQCGHGFTQKGNLLRHIKL [46F_47F_49N_50Q_52G_53H_54G_55F_67L_, Q9UKT9] | -2.03 | -2.15 | -2.79 | -2.52
3 | LKCPICGFMCTQKGNLLRHIKL [46L_47K_49P_50I_52G_53F_54M_55C_67L_, Q9UKT9] | -1.07 | -2.03 | -1.81 | -0.667
4 | LYCPICGFMCTQKGNLLRHIKL [46L_47Y_49P_50I_52G_53F_54M_55C_67L_, Q9UKT9] | 3.14 | 2.92 | 2.43 | 1.14
5 | LVCPICGFMCTQKGNLLRHIKL [46L_47V_49P_50I_52G_53F_54M_55C_67L_, Q9UKT9] | 0.688 | 2.15 | 2.09 | 2.63
6 | LTCPICGFMCTQKGNLLRHIKL [46L_47T_49P_50I_52G_53F_54M_55C_67L_, Q9UKT9] | 0.987 | 1.84 | 2.27 | 2.3
7 | LWCPICGFMCTQKGNLLRHIKL [46L_47W_49P_50I_52G_53F_54M_55C_67L_, Q9UKT9] | 2.86 | 3.37 | 2.86 | 1.56
8 | LECPICGFMCTQKGNLLRHIKL [46L_47E_49P_50I_52G_53F_54M_55C_67L_, Q9UKT9] | -0.459 | -0.68 | 1.22 | 2.37
9 | LGCPICGFMCTQKGNLLRHIKL [46L_47G_49P_50I_52G_53F_54M_55C_67L_, Q9UKT9] | 3.42 | 1.83 | 1.01 | 0.537
10 | LSCPICGFMCTQKGNLLRHIKL [46L_47S_49P_50I_52G_53F_54M_55C_67L_, Q9UKT9] | 1.79 | 1.66 | 1.67 | 1.42
11 | LQCPICGFMCTQKGNLLRHIKL [46L_47Q_49P_50I_52G_53F_54M_55C_67L_, Q9UKT9] | 0.655 | 2.15 | 2.04 | 3.55
12 | FVCPQCGAFFTQKGNLLRHIKL [46F_47V_49P_50Q_52G_53A_54F_55F_67L_, Q9UKT9] | -1.99 | -1.44 | -0.515 | -0.988
13 | FCCPICGHFFTQKGNLLRHIKL [46F_47C_49P_50I_52G_53H_54F_55F_67L_, Q9UKT9] | -1.42 | -2.1 | -1.42 | -1.48
14 | FACEICGHNFTQKGNLLRHIKL [46F_47A_49E_50I_52G_53H_54N_55F_67L_, Q9UKT9] | -2.91 | -3.62 | -3.22 | -3.1
15 | FECSVCGHHFTQKGNLLRHIKL [46F_47E_49S_50V_52G_53H_54H_55F_67L_, Q9UKT9] | -3.39 | -3.71 | -3.71 | -3.11
16 | FRCPICGHVFTQKGNLLRHIKL [46F_47R_49P_50I_52G_53H_54V_55F_67L_, Q9UKT9] | -2.24 | -2.31 | -0.964 | -1.86
17 | LACEICGFFCTQKGNLLRHIKL [46L_47A_49E_50I_52G_53F_54F_55C_67L_, Q9UKT9] | 1.23 | 0.591 | 0.235 | 0.329
18 | FKCEICGHCFTQKGNLLRHIKL [46F_47K_49E_50I_52G_53H_54C_55F_67L_, Q9UKT9] | -2.38 | -3.82 | -3.48 | -2.98
